TDP1 cell noCPT: qHTS for Inhibitors of human tyrosyl-DNA phosphodiesterase 1 (TDP1): qHTS in cells in absence of CPT; Potency, µM (series often up to 46.2 µM), for inactives: at the top dose activity change, negative = growth inhibition, usual class: inhibitors; DT40 Tdp1-/- hTDP1 cells, no CPT, ATP luminescence, 48 h; actives 15% (n = 420,000); also: potency is read from the fitted curve at half-maximal effect; % is scaled to controls: 0 for no effect and ±100 for the full control effect; nearly all actives have a fitted effect of over 55% in size
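Readout: luminescence from CellTiter-Glo after 30 min in the dark at RT. Cells: DT40 Tdp1-/- with stable hTDP1, 400/well. Exposure: compounds alone, ≥48 hr, 37 °C.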
SW480 rerep: induces DNA re-replication in SW480 colon adenocarcinoma cells; actives 1.8% (n = 340,000); AID 624297; SW480 DNA re-replication, Hoechst DNA content imaging, 48 h; Potency, µM (series often up to 46.1 µM), for the others: at the top dose re-replication activation, hits mostly activators; also: potency is read from the fitted curve at half-maximal effect; % of control where 0% means no effect; nearly all actives have a fitted effect of over 55% in size
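Treated cells incubate 48 hr (37 C, 5% CO2), are stained 40 min with Hoechst, and nuclear fluorescence is enumerated; a rise in nuclei with high DNA signal marks re-replication.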
BCR signal inh: chronic active BCR signaling inhibition; ABC-DLBCL IkBa-CBG/CBR reporter, luminescence ratio, 4 h; Potency, µM (titrated, usually from 46.1 µM), without a hit: top-dose activity change, negative = inhibition, hits mostly inhibitors; actives 0.05% (n = 340,000); active = well fitted inhibition curve with a large enough effect in the signal ratio, with a control signal flat, not every such curve was filed as active; inconclusive = small, poorly fitted or top-dose-only effect, or effect the other way, or a change in a side signal; the % refers to the signal ratio;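 also: potency is read from the fitted curve at half-maximal effect; plate controls were basal doxycycline-induced cells for no effect and cells given 10 µM MG132 for full effect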
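TMD8 ABC-DLBCL cells carrying doxycycline-inducible green luciferase fused to IkappaBalpha plus unfused red luciferase were exposed to compounds (up to 46 uM) for 4 hrs at 37C. Activity came from the overlap-corrected green/red luminescence ratio.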
DT40 TDP1 CPT: DT40-hTDP1 cell growth loss with CPT; Potency, µM (series often up to 46.2 µM), for the others: top-dose activity change, negative = growth inhibition, usual class: inhibitors; actives 12% (n = 420,000); chicken DT40 Tdp1-/-;hTDP1 cells + 20 nM CPT, ATP luminescence, 48 h; AID 686979; also: potency is read from the fitted curve at half-maximal effect; % is scaled to controls: 0 for no effect and ±100 for the full control effect; nearly all actives have a fitted effect of over 55% in size
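Cell growth measured by CellTiter-Glo luminescence after a minimum 48 h, 37 C compound exposure with 20 nM CPT in Tdp1-knockout DT40 cells stably expressing hTDP1, seeded 400/well; qHTS titration format.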
IL-1B inflam inh: inflammasome signaling inhibition, IL-1 beta readout | actives 4.7% (n = 360,000) | THP-1 LPS/ATP IL-1B secretion, AlphaLISA, 16 h; hits give low values | activity change, % at 57.5 µM; in the data active = activity change below about -50%; inconclusive = mostly about -30% to -49%; also: % is scaled to controls: 0 for no effect and ±100 for the full control effect
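Secreted IL-1B measured by AlphaLISA bead assay after 16 h compound exposure of THP-1 cells; compounds (final up to 57.5 uM) added 1 h before LPS (250 ng/mL) and ATP (1.25 mM) stimulation; lower signal means less secretion.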
MCF10A rerep: induces DNA re-replication in MCF 10a normal breast cells | MCF 10A DNA re-replication, Hoechst nuclear intensity, 48 h | Potency, µM (top dose mostly 46.1 µM), without a hit: at the top dose activity, positive = re-replication, most hits filed as activators | actives 2.9% (n = 350,000); also: potency is read from the fitted curve at half-maximal effect; % of control where 0% means no effect; nearly all actives have a fitted effect of over 50% in size
The depositor's hits bear a star; ? = inconclusive; · = no result given; [ ] = remark or other dose. Shown are actives, neighbours in structure and some others; about 19% of the full set was active somewhere. Unless noted, calls follow the shape of the dose curve; as a rule, active = well fitted curve in the direction sought with a large enough effect; inconclusive = small, poorly fitted or top-dose-only effect, or another doubt; inactive = no such curve, though single readings can be large; an effect the other way counts as inactive or inconclusive.

SMILES | TDP1 cell noCPT | SW480 rerep | BCR signal inh | DT40 TDP1 CPT | IL-1B inflam inh | MCF10A rerep
O=C1NC(=O)C(=Cc2coc3ccc(O)cc3c2=O)C(=O)N1 | 20.6µM* | ? | 0.2% | 16.4µM* | -23.1 | 10.0%
O=C(c1ccncc1)N1CCC2(CC1)CN(Cc1ccccc1)C2 | 11.5% | · | · | -11.9% | · | ·
Cc1cccc(OCC(=O)N2CCN(Cc3cccnc3)CC2)c1 | -27.3% | -0.7% | ? | -8.6% | -12.5 | -1.2%
O=C(CSc1nc2ccccc2c(=O)n1-c1ccc(Cl)c(Cl)c1)Nc1ccc2c(c1)CCC2 | ? | · | · | ? | 8.3 | ·
COc1cc2c(cc1OC)-c1c(OC)c(OC)cc3c1[C@H](C2)N(C)CC3 | 16.4µM* | -0.7% | ? | ? | -1.4 | 12.9%
COc1cccc(C(=O)C2CN(C)CC2c2ccc(Cl)cc2)c1 (configuration not stated) | ? | -1.5% | -0.1% | ? | -58.9* | 7.2%
Fc1ccc(N2Cc3ccccc3-n3nncc3C2)cc1 | ? | · | · | ? | -4.0 | ·
CCCCCCCC(=O)NC(Oc1ccccc1[N+](=O)[O-])C(Cl)(Cl)Cl (configuration not stated) | -15.6% | 9.6% | 14.0% | ? | 2.4 | 20.6%
Nc1ccc2c(c1)oc1ccccc12 | -20.7% | -6.0% | 0.7% | 0.1% | 12.2 | -0.4%
Cc1ccc(C(=O)N2CCc3cc(CNC(=O)c4ccnn4C)ccc32)cc1 | 9.2µM* | · | -17.1% | 5.8µM* | · | ·
CNC(=O)Oc1ccccc1C1CCCCC1 | -22.0% | -0.7% | · | ? | -1.2 | 11.3%
O=P(O)(O)Cc1ccccc1OP(=O)(c1ccccc1)c1ccccc1 | ? | 0.8% | -1.6% | ? | 3.9 | 20.5%
CC(=O)c1ccc(NC(=O)N2C[C@H]3C[C@@H](C2)c2cccc(=O)n2C3)cc1 | 1.9% | 3.9% | 9.7% | 21.3% | 28.9 | 1.1%
O=C1C2CCCC1C(N1CCCC1)CC2 (configuration not stated) | -6.1% | 3.5% | ? | 44.6% | -1.8 | ?
CCOc1ccc(Cl)cc1CNCCc1ccc(F)cc1 | 16.4µM* | -3.6% | -3.7% | 20.6µM* | -57.3* | ?
CN(Cc1cccc(-c2ccncc2)c1)C(=O)Oc1ccccc1Cl | ? | · | · | ? | 18.1 | ·
CC1=C(C)CC2(C(=O)NC(=S)NC2=O)C(C)C1 (configuration not stated) | -0.7% | -3.9% | · | 4.2% | 24.0 | -2.8%
C[C@H]1CNC(=O)c2c(C(=O)Nc3ccc(CNC(=O)OC(C)(C)C)cc3)ncn21 | 9.2µM* | · | · | 14.6µM* | -12.9 | ·
CCOc1ccc(/C=C/c2nc(C#N)c(NCc3ccccc3)o2)cc1 | 1.16µM* | · | · | ? | · | ·
Cc1ccc(C2(O)CN3CCC2CC3)cc1 (configuration not stated) | 19.3% | -3.6% | -1.0% | 20.5% | 21.5 | 14.2%
COc1ccc(NC(=O)N2CCC3(CC2)OCCO3)cc1 | -1.1% | -1.5% | ? | ? | 2.1 | 0.0%
CCCCCl | -2.1% | -1.0% | · | -18.7% | · | -2.9%
FC(F)OC(F)(F)C(F)Cl (configuration not stated) | -12.7% | -6.1% | · | 3.7% | · | 4.0%
Cc1ccc(CN2CCN(Cc3ccccc3)CC2)cc1 | 11.0% | -7.5% | ? | -8.5% | 9.5 | 9.1%
COc1ccc(-c2cc(C(F)(F)F)n3nc(C(=O)N4CCC5(CC4)OCCO5)cc3n2)cc1OC | 20.6µM* | 1.5% | · | -23.4% | -8.1 | 1.0%
SMILES | TDP1 cell noCPT | SW480 rerep | BCR signal inh | DT40 TDP1 CPT | IL-1B inflam inh | MCF10A rerep
Cc1nc2c(=O)n(C)c(=O)nc-2n(C)n1 | 0.517µM* | 0.517µM* | ? | 0.411µM* | -100.2* | 9.2µM*
N#CC(C#N)=Cc1ccc([N+](=O)[O-])c(O)c1 | -8.6%[92.5 µM] | · | · | -5.2%[92.5 µM] | · | ·
CN1CCC(O)(c2cccs2)C(C(=O)c2cccs2)C1 (configuration not stated) | 3.66µM* | 19.3% | 7.2% | 1.3µM* | -93.8* | ?
CC[C@@H](CO)C1CC2NC3CC4(c5ccccc5N(C)[C@@H]24)C(O)C31 (some centres not stated) | -4.1% | ? | · | -5.9% | -18.9 | 0.0%
COC(=O)C1=CO[C@@H](OC2OC(CO)C(O)C(O)C2O)[C@@H]2C(CO)=CC[C@H]12 (some centres not stated) | 1.2% | 2.4% | 5.1% | -20.8% | 23.0 | -11.3%
COC(=O)C1=C(c2ccc(-c3ccccc3)c(F)c2)C[C@@H]2CC[C@H]1N2C(=O)N1CCCC1 | 1.16µM* | -2.4% | ? | 1.64µM* | -69.3* | 15.6%
COc1ccc(C(=O)C2CN(C)CC2c2ccc(Cl)cc2)cc1 (configuration not stated) | ? | -38.5% | -0.5% | 18.4µM* | ? | ?
O=C1NC(=O)N(Cc2ccc(F)cc2)C(=O)/C1=C/c1cccs1 | 8.2µM* | ? | 19.7% | 11.6µM* | -100.9* | ?
COC(=O)[C@]1(C)CC[C@@]2(C)CC[C@@]3(C)C4=CC=C5C(=CC(=O)C(O)=C5C)[C@@]4(C)CC[C@@]3(C)C2C1 (some centres not stated) | 0.731µM* | · | · | 1.03µM* | · | ·
CCCCCn1c(=O)c(C(=O)Nc2ccccc2S(N)(=O)=O)c(O)c2ccccc21 | 4.61µM* | 3.66µM* | 1.5% | 6.51µM* | ? | 4.11µM*
CCS(=O)(=O)Nc1cccc(C(=C2CCCCC2)c2cnc[nH]2)c1 | 20.6µM* | -2.9% | -3.3% | ? | 29.0 | -9.2%
c1ccc(N2CCC3(CCNCC3)CC2)nc1 | ? | · | · | 18.4µM* | · | ·
O=C1/C(=C/c2cc3c(cc2Cl)OCO3)N2CCC1CC2 | · | · | 4.8% | · | · | ·
CN(C)c1c([N+](=O)[O-])cc(N2C(=O)C=CC2=O)cc1[N+](=O)[O-] | 1.3µM* | 16.4µM* | · | 1.3µM* | -98.6* | 13µM*
CC(C)c1oc(=O)cc2c1[C@@H](O)[C@H]1OC(=O)[C@@]3(C)CC[C@@H](O)[C@@]2(C)C13 (some centres not stated) | 5.17µM* | ? | ? | 5.8µM* | 62.2 | 11.9%
